The results in this text go back to PubChem BioAssay AID1347076 (National Center for Advancing Translational Sciences (NCATS), 2019).

Screen size: about 400,000 compounds; about 13,000 (3.2%) were called active. About 18% were inconclusive and are not listed. The sample holds actives, similar compounds and a random draw of the others, so the mix is not that of the screen. Unmarked numbers belong to inactive results. Calls come from the whole dose curve; as a rule, active = well fitted cell-killing curve with a large enough effect; inconclusive = small, poorly fitted or top-dose-only effect, or effect the other way; inactive = flat fitted curve, though single readings scatter.
% is set by controls: 0 for no effect and ±100 for the full control effect; potency is the fitted concentration of half-maximal effect.

A short description of the experiment: qHTS assay for MDR1-selective chemotherapeutics: Primary screen using the drug-selected MDR subline cells KB-V1. Note: nearly all actives have a fitted effect of over 60% in size. The note with it: KB-V1 MDR cells viability, CellTiter-Glo, 72 h; series mostly up to 46.1 µM; activity change, negative = cytotoxicity: at the top concentration. In short, it runs like this:
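Readout: CellTiter-Glo luminescence, 10 min after addition. Cells: KB-V1 MDR subline, 72 h at 37 degrees C with compound. Analysis: corrected, normalized data fitted to concentration-effect curves.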
On the technique in general: qHTS replaces the single test concentration by a dilution series.
As for `COc1ccc(C(O)c2nc(-c3ccc4c(c3)OCO4)cs2)cc1` (centres undefined), the “activity change, negative = cytotoxicity” value was 2.33%.
Same read-out and setting: to `Cn1c(=O)c2c(nc(NCc3ccccc3)n2CC(N)=O)n(C)c1=O` belongs -8.35%; to `COCCCNC(NC(=O)c1ccc(OC)cc1)C(Cl)(Cl)Cl` (centres undefined), -0.612%; to `Cc1csc(SCC(=O)Nc2ccc(C)c(S(=O)(=O)N(C)C)c2)n1`, -23.4%.
As to `CCOC(=O)C1=C(C)Nc2nc3ccccc3n2C1c1cccs1` (centres undefined), the Potency was 3.26 µM (active).
For `Cc1ccc(C)c(N2CCN(S(=O)(=O)c3ccc4c(c3)oc(=O)n4C)CC2)c1`, the Potency was 14.6 µM (active).
For the compound `CCOC(=O)c1c(NC(=O)CSc2cn(CC)c3ccccc23)sc2c1CCC2`, the “activity change, negative = cytotoxicity” value is 19.3%.
Same read-out and setting: the same measure for `COCCn1cnnc1SCC(=O)Nc1cccc(S(=O)(=O)N2CCCCC2)c1`: -21.2%.
On to `O=C(Cc1ccc(Cl)cc1)Nc1ccc2nn(-c3ccc(Cl)cc3)nc2c1`, for which the “activity change, negative = cytotoxicity” value was 0.721%.
On the same count and under the same terms, to `Cc1cc2nc(-c3ccco3)c(Cc3cccc(F)c3)n2c(C)c1Br` belongs 11.8%.
With `CC(=NCc1ccco1)c1c(C(F)(F)F)[nH]n(-c2nc3ccccc3s2)c1=O`, the Potency is 9.2 µM (active).
As for `C=CCN(CC=C)S(=O)(=O)c1ccc(C(=O)Nc2nc3c(s2)CCc2ccccc2-3)cc1`, the “activity change, negative = cytotoxicity” value was -28.4%.
Still for that read-out and setting: to `Cc1ccc(C(C)C)cc1OCCN1CCCC1` belongs 2.61%.
`CCOc1ccc(NC(=O)C2CCCN(C(=O)Nc3ccccc3)C2)cc1` (centres undefined): the Potency was 14.6 µM (active).
`O=C(Nc1ccc(OC(F)(F)F)cc1)c1ccc2c(c1)no[n+]2[O-]`: the Potency was 20.6 µM (active).
Take `O=c1c(=O)n(Cc2c(F)cccc2Cl)ccn1Cc1ccccc1`: the “activity change, negative = cytotoxicity” value is 10.3%.
Take `Cc1ccc(N(CC(=O)NCC(C)c2ccccc2)S(=O)(=O)N(C)C)cc1` (centres undefined): the “activity change, negative = cytotoxicity” value is 3.58%.
The same measure, in the same setting: the same measure for `CCc1cccc(NC(=O)Cn2nc(CC)n3c(cc4cc(C)ccc43)c2=O)c1`: -19.3%; for `COc1ccc(OC)c(C(O)c2ncc(-c3cccc(C(F)(F)F)c3)[nH]2)c1` (centres undefined): -21.4%.
As to `COC(=O)[C@@]1(Sc2ccc(C)cc2)CC(=O)N(c2cccc(SC)c2)[C@@H]1c1ccccc1`, the Potency is 20.6 µM (active).
With `CCS(=O)(=O)c1ccc(O)c(NC(=O)COc2ccc(Cl)cc2)c1`, the “activity change, negative = cytotoxicity” value was 10.8%.
For the compound `CC(=O)c1sc(N2C(=O)c3oc4ccccc4c(=O)c3C2c2ccc(C)cc2)nc1C` (centres undefined), the “activity change, negative = cytotoxicity” value is 25%.
The same measure, in the same setting: the same measure for `Cc1ccc2nc(-c3ccc(O)cc3)c(Nc3ccc4c(c3)OCO4)n2c1`: 12.8%; for `COc1ccc(C(=O)OCC(=O)Nc2cc(C)on2)cc1F`: 19.5%; for `COc1ccc(OCC(=O)Nc2cc(C)c(Cl)cc2OC)c([N+](=O)[O-])c1`: 0%.
For the compound `COc1ccc(-c2[nH][nH]c(=O)c2NC(=O)c2ccc([N+](=O)[O-])cc2)cc1`, the “activity change, negative = cytotoxicity” value is 13.7%.
Same read-out and setting: to `CC(C)C[C@H]1CNC(=S)N1C[C@H]1CCCN1C[C@H](Cc1ccc(O)cc1)N1C[C@H](Cc2ccc(O)cc2)N(CC2CCCCC2)C1=S` belongs -8.38%.
`Cc1ccc(N2CCN(C(=S)Nc3cc(C)ccn3)CC2)cc1`: the “activity change, negative = cytotoxicity” value was 0%.
On to `Cc1ccc(S(=O)(=O)N2C[C@@H](C)[C@]3(C2)[C@H](O)[C@H](OC(=O)NCc2ccccc2)C[C@H]2C(=O)N(c4ccccc4)C(=O)[C@H]23)cc1`, for which the “activity change, negative = cytotoxicity” value is 29.5%.
As to `CC(=O)c1c(C)[nH]c(C(=O)COC(=O)c2cccc(S(=O)(=O)N(C)c3ccccc3)c2)c1C`, the Potency was 11.6 µM (active).
Turning to `Cn1c(=O)c2c(nc(NCCc3ccccc3)n2Cc2ccccc2)n(C)c1=O`, the Potency is 6.51 µM (active).
On to `CCOc1ccc(CNC(=O)c2ccc3c(c2)nnn3C2CCCC2)cc1`, for which the “activity change, negative = cytotoxicity” value is 5.56%.
In the case of `CCn1c(=N)n(CC(=O)c2cccc(OC)c2)c2ccccc21`, the Potency was 8.2 µM (active).
With `O=C(COC(=O)c1ccccc1)Nc1cccc(S(=O)(=O)N2CCOCC2)c1`, the “activity change, negative = cytotoxicity” value was -1.3%.
Turning to `CCCN(CC1COc2ccccc2O1)C(=S)Nc1ccc(C)cc1` (centres undefined), the “activity change, negative = cytotoxicity” value was 0.384%.
For the compound `O=C1NC(c2ccncc2)Nc2sc3c(c21)CCCC3` (centres undefined), the Potency was 20.6 µM (active).
In the case of `CC(=O)c1ccccc1NC(=O)COC(=O)C1COc2ccccc2O1` (centres undefined), the “activity change, negative = cytotoxicity” value was 10.8%.
Still for that read-out and setting: the same measure for `N#CNC1=NCN(CCc2ccccc2)CN1`: 4.58%.
`Cc1ccc(/C=N/NC(=O)COc2ccccc2-c2ccccc2)cc1`: the Potency is 1.03 µM (active).
`COc1ccc(Cl)cc1C(=O)Nc1ccc(N(C)C(C)=O)cc1`: the Potency is 16.4 µM (active).
On to `O=C(Nc1nnc(C2CC2)s1)c1cc(Cl)sc1Cl`, for which the “activity change, negative = cytotoxicity” value was 13.8%.
Still for that read-out and setting: the same measure for `C=CCn1c(SCC(=O)NCCCO)nc2sc3c(c2c1=O)CCC3`: -0.705%.
Consider `CN1CCN(CCCCOc2cccc3ccccc23)CC1`, for which the “activity change, negative = cytotoxicity” value is -7.19%.
The same measure, in the same setting: the same measure for `CCOc1ccc2nc(N3CCCC(C(=O)Nc4cc(C)ccc4C)C3)sc2c1` (centres undefined): 5.92%.
As for `CSCCC(C(=O)NC(C)(C)C)n1c(-c2ccccc2)nc2ccccc21` (centres undefined), the “activity change, negative = cytotoxicity” value was -25.2%.
The same measure, in the same setting: the same measure for `CN(C)S(=O)(=O)c1ccc2oc(SCC(=O)Nc3ccccc3F)nc2c1`: 2.48%.
As to `O=C(NCc1ccccc1Cl)C1=Cc2cc(Br)ccc2OC1`, the “activity change, negative = cytotoxicity” value is -7.05%.
The same measure, in the same setting: the same measure for `O=C(Nc1ccc2nc(SCC(=O)N3CCc4ccccc43)sc2c1)c1ccccc1F`: 4.97%.
Consider `COc1ccc(CNC(=O)c2ccc(Br)s2)cc1OC`, for which the “activity change, negative = cytotoxicity” value was -18.8%.
